The supplement of paper PMC9694430

Legend:
Experiment in all cases: thermal shift delta Tm vs DMSO control; higher = stronger stabilization (binding)
Conditions in all cases: 12.5 µM; protein concentration 2 µM
LOC_OS01G01410-cb001 = tested on: LOC_OS01G01410-cb001
In short: (§1)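 Thermal shift values come from differential scanning fluorimetry on purified rice kinase domains made in E. coli, with melting temperatures obtained from Boltzmann fits. Samples of 19.5 μl held 2 μM kinase, 100 mM potassium phosphate pH 7.5, 150 mM NaCl, 10% glycerol, 5 × SYPRO Orange and compound in DMSO, and were heated from 25°C to 95°C at 0.05°C/s. Each shift is a triplicate mean relative to the DMSO-only protein sample.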

LOC_OS01G02750-cb003 = tested on: LOC_OS01G02750-cb003
In short: as §1

LOC_OS01G10900-cb004 = tested on: LOC_OS01G10900-cb004
In short: as §1

LOC_OS01G13800-cb001 = tested on: LOC_OS01G13800-cb001
In short: as §1

LOC_OS01G14860-cb001 = tested on: LOC_OS01G14860-cb001
In short: as §1

LOC_OS01G21960-cb002 = tested on: LOC_OS01G21960-cb002
In short: as §1

LOC_OS01G39600-cb002 = tested on: LOC_OS01G39600-cb002
In short: as §1

LOC_OS01G48390-cb002 = tested on: LOC_OS01G48390-cb002
In short: as §1

LOC_OS01G51400-cb002 = tested on: LOC_OS01G51400-cb002
In short: as §1

LOC_OS01G52050-cb004 = tested on: T1, LOC_OS01G52050-cb004
T1 sequence (whole entry): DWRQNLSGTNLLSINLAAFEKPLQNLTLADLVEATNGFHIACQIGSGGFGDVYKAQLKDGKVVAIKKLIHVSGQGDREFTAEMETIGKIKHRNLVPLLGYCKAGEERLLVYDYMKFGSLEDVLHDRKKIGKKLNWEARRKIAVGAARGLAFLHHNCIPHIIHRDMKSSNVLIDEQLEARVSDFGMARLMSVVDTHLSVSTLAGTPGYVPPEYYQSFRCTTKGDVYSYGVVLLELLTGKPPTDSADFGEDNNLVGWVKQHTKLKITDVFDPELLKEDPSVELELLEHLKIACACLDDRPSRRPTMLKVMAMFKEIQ
In short: as §1

LOC_OS01G57100-cb003 = tested on: LOC_OS01G57100-cb003
In short: as §1

LOC_OS01G60330-cb001 = tested on: LOC_OS01G60330-cb001
In short: as §1

LOC_OS01G60700-cb002 = tested on: LOC_OS01G60700-cb002
In short: as §1

LOC_OS01G63280-cb003 = tested on: LOC_OS01G63280-cb003
In short: as §1

LOC_OS01G67340-cb003 = tested on: LOC_OS01G67340-cb003
In short: as §1

LOC_OS01G70970-cb002 = tested on: LOC_OS01G70970-cb002
In short: as §1

LOC_OS02G07810-cb001 = tested on: LOC_OS02G07810-cb001
In short: as §1

LOC_OS02G08530-cb003 = tested on: LOC_OS02G08530-cb003
In short: as §1

LOC_OS02G14120-cb001 = tested on: LOC_OS02G14120-cb001
In short: as §1

LOC_OS02G17970-cb001 = tested on: LOC_OS02G17970-cb001
In short: as §1
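Note: purified Escherichia coli-expressed rice kinase domain construct.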

Structure (SMILES)	thermal shift delta Tm (LOC_OS01G01410-cb001)	thermal shift delta Tm (LOC_OS01G02750-cb003)	thermal shift delta Tm (LOC_OS01G10900-cb004)	thermal shift delta Tm (LOC_OS01G13800-cb001)	thermal shift delta Tm (LOC_OS01G14860-cb001)	thermal shift delta Tm (LOC_OS01G21960-cb002)	thermal shift delta Tm (LOC_OS01G39600-cb002)	thermal shift delta Tm (LOC_OS01G48390-cb002)	thermal shift delta Tm (LOC_OS01G51400-cb002)	thermal shift delta Tm (LOC_OS01G52050-cb004)	thermal shift delta Tm (LOC_OS01G57100-cb003)	thermal shift delta Tm (LOC_OS01G60330-cb001)	thermal shift delta Tm (LOC_OS01G60700-cb002)	thermal shift delta Tm (LOC_OS01G63280-cb003)	thermal shift delta Tm (LOC_OS01G67340-cb003)	thermal shift delta Tm (LOC_OS01G70970-cb002)	thermal shift delta Tm (LOC_OS02G07810-cb001)	thermal shift delta Tm (LOC_OS02G08530-cb003)	thermal shift delta Tm (LOC_OS02G14120-cb001)	thermal shift delta Tm (LOC_OS02G17970-cb001)
CCn1c(=O)c(-c2ccc(Cl)cc2Cl)cc2cnc(Nc3ccc(N4CCNCC4)c(F)c3)nc21	5.82 °C	1.71 °C	7.68 °C	0.11 °C	3.38 °C	0.97 °C	5.06 °C	2.05 °C	-0.48 °C	5.06 °C	2.04 °C	0.13 °C	1.12 °C	5.95 °C	6.72 °C	2.45 °C	0.21 °C	0.94 °C	7.16 °C	1.08 °C
C[C@@H](N)[C@H]1CC[C@H](C(=O)Nc2ccncc2)CC1	1.02 °C	0.15 °C	0.1 °C	0.65 °C	0.11 °C	0.84 °C	0.45 °C	0.65 °C	0.29 °C	-0.08 °C	0.49 °C	1.12 °C	1.12 °C	0.48 °C	0.04 °C	0.52 °C	0.9 °C	0.85 °C	0.71 °C	0.32 °C
CN1CCN(c2ccc3nc(-c4c(N)c5c(F)cccc5[nH]c4=O)[nH]c3c2)CC1 [Dovitinib (TKI-258) Dilactic Acid]	5.85 °C	2.07 °C	4.46 °C	-0.49 °C	1.65 °C	3.5 °C	4.66 °C	3.4 °C	0.79 °C	6.33 °C	1.5 °C	13.5 °C	1.33 °C	1.22 °C	6.31 °C	7.56 °C	1.75 °C	4.53 °C	6.88 °C	0.5 °C
Cc1cc(N2CCOCC2)cc2[nH]c(-c3c(NC[C@@H](O)c4cccc(Cl)c4)cc[nH]c3=O)nc12	4.78 °C	2.98 °C	-0.47 °C	0.09 °C	1.24 °C	1.2 °C	2.56 °C	1.43 °C	0.28 °C	3.88 °C	1.15 °C	6.82 °C	-0.31 °C	1.68 °C	1.08 °C	1.82 °C	0.46 °C	4.03 °C	1.99 °C	0.82 °C
O=C(/C=C/c1ccc2ccccc2n1)c1ccncc1	0.4 °C	-1.2 °C	1.49 °C	0.45 °C	1.08 °C	2.15 °C	-0.61 °C	0.91 °C	0.46 °C	-0.48 °C	1.22 °C	1.35 °C	0.05 °C	1.12 °C	0.62 °C	0.59 °C	0.02 °C	2.02 °C	2.08 °C	1.05 °C
NC1(c2ccc(-c3nc4ccn5c(=O)[nH]nc5c4cc3-c3ccccc3)cc2)CCC1	0.94 °C	-0.51 °C	0.16 °C	0.23 °C	0.18 °C	-0.02 °C	0.19 °C	0.18 °C	-0.13 °C	0.16 °C	-0.32 °C	1.3 °C	1.21 °C	-0.33 °C	-0.9 °C	0.31 °C	0.4 °C	0.46 °C	-0.05 °C	1.42 °C
NC(=O)c1cnc(N[C@@H]2CCCC[C@@H]2N)nc1Nc1cccc(-n2nccn2)c1	0.52 °C	0.79 °C	-0.04 °C	-0.14 °C	3.33 °C	1.47 °C	0.85 °C	0.37 °C	1.02 °C	5.03 °C	2.55 °C	0.94 °C	1.04 °C	0.28 °C	0.99 °C	2.19 °C	-0.28 °C	4.36 °C	2.99 °C	1.5 °C
Nc1cccc(S(=O)(=O)N2CCCN(S(=O)(=O)c3ccc4c(c3)OCCO4)CC2)c1	0.49 °C	1.98 °C	0.15 °C	0.22 °C	0.23 °C	0.8 °C	-0.77 °C	3.24 °C	0.46 °C	0.19 °C	0.46 °C	0.53 °C	0.59 °C	-0.02 °C	0.27 °C	0.17 °C	0.54 °C	0.32 °C	0.21 °C	0.7 °C
CCN(CC)CCCC(C)Nc1ccnc2cc(Cl)ccc12 (stereo not given) [Chloroquine Phosphate]	0.08 °C	1.04 °C	0.14 °C	0.44 °C	0.13 °C	0.63 °C	-0.06 °C	-0.02 °C	0 °C	-0.11 °C	0.41 °C	0.19 °C	0.9 °C	-0.08 °C	0.32 °C	-0.07 °C	0.25 °C	0.31 °C	0.87 °C	-0.06 °C
Oc1ccc(-c2nc(-c3ccc(F)cc3)c(-c3ccncc3)[nH]2)cc1	1.39 °C	0.58 °C	0.58 °C	0.18 °C	2.36 °C	0.98 °C	-0.06 °C	0.38 °C	0.01 °C	0.5 °C	1.5 °C	0.98 °C	2.02 °C	0.47 °C	-0.26 °C	0.63 °C	1.96 °C	1.58 °C	0.99 °C	1.05 °C
O=c1c(-c2ccc(O)cc2)coc2cc(O)cc(O)c12 [Genistein]	0.67 °C	0.54 °C	0.86 °C	-0.01 °C	1.11 °C	0.55 °C	0.12 °C	0.77 °C	0.12 °C	1.14 °C	-0.59 °C	0.72 °C	1.28 °C	0.16 °C	-0.02 °C	0.33 °C	0.97 °C	1.28 °C	-1.28 °C	1.58 °C
FC(F)(F)c1ccc(CNc2ccc(Cc3c[nH]c4ncc(Cl)cc34)cn2)cn1 [Pexidartinib (PLX3397)]	1.9 °C	3.35 °C	3.09 °C	0.85 °C	1.22 °C	2.07 °C	2.41 °C	6.28 °C	0.37 °C	10.2 °C	1.87 °C	3.92 °C	0.67 °C	2.9 °C	3.78 °C	2.89 °C	1.03 °C	3.22 °C	9.87 °C	2.01 °C
